DT40 TDP1 CPT: qHTS for Inhibitors of human tyrosyl-DNA phosphodiesterase 1 (TDP1): qHTS in cells in presence of CPT; chicken DT40 Tdp1-/-;hTDP1 cells + 20 nM CPT, ATP luminescence, 48 h; Potency, µM (highest dose often 46.2 µM), hits mostly inhibitors; 420,000 compounds, 12% hits; also: nearly all actives have a fitted effect of over 55% in size
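Cell growth measured by CellTiter-Glo luminescence after a minimum 48 h, 37 C compound exposure with 20 nM CPT in Tdp1-knockout DT40 cells stably expressing hTDP1, seeded 400/well; qHTS titration format.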
IL1B secr inh: qHTS for Inhibitors of Inflammasome Signaling: IL-1-beta AlphaLISA Primary Screen; 360,000 compounds, 4.7% hits; THP-1 LPS/ATP IL-1B secretion, AlphaLISA, 16 h; stronger effect = lower value; activity change, % at 57.5 µM; AID 743279, 2014; in the data active = activity change below about -50%; inconclusive = mostly about -30% to -49%
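THP-1 cells pretreated 1 hr with compounds (up to 57.5 uM final), then stimulated with LPS (250 ng/mL final) plus ATP (1.25 mM final); secreted IL-1B measured by AlphaLISA after 16 hr, decreased signal indicating inhibition.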
DT40 TDP1 no CPT: qHTS for Inhibitors of human tyrosyl-DNA phosphodiesterase 1 (TDP1): qHTS in cells in absence of CPT; 420,000 compounds, 15% hits; DT40 Tdp1-/- hTDP1 cells, no CPT, ATP luminescence, 48 h; Potency, µM (doses to about 46.2 µM), actives largely listed as inhibitors; also: nearly all actives have a fitted effect of over 55% in size
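Readout: luminescence from CellTiter-Glo after 30 min in the dark at RT. Cells: DT40 Tdp1-/- with stable hTDP1, 400/well. Exposure: compounds alone, ≥48 hr, 37 °C.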
uPA surface inh: qHTS for Inhibitors of Cell Surface uPA Generation | Potency, µM (doses to about 38.3 µM), actives largely listed as inhibitors | 330,000 compounds, 0.31% hits | cell surface uPA generation assay, qHTS; active = well fitted inhibition curve with a large enough effect; inconclusive = small, poorly fitted or top-dose-only effect; inactive = no such curve, though single readings can be large or run the other way; tested in mouse RAW 264.7 cells; also: nearly all actives have a fitted effect of over 55% in size
HT1080 IDH1KD tx: qHTS for induction of synthetic lethality in tumor cells producing 2HG: qHTS for the HT-1080-IDH1KD cell line; HT-1080 IDH1 knockdown viability, ATP luminescence, 48 h; Potency, µM (titrated, usually from 46.1 µM), actives largely listed as cytotoxic; 360,000 compounds, 2% hits; AID 686971, 2013
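Luminescent ATP read-out (CellTiter-Glo, 10 min at room temperature) after 48 h compound exposure at 37 °C gave viability of IDH1-knockdown HT-1080 cells. Activity was normalised to DMSO and cell-free wells, then fitted as concentration-response curves.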
HT1080NT lethal: qHTS for induction of synthetic lethality in tumor cells producing 2HG: qHTS for the HT-1080-NT fibrosarcoma cell line. HT-1080-NT fibrosarcoma viability, CellTiter-Glo ATP luminescence, 48 h. Potency, µM (doses to about 46.1 µM), hits mostly cytotoxic. 360,000 compounds, 1.6% hits. AID 686970, 2013;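 also: NT is the 2HG producing partner of a matched IDH1 knockdown line; nearly all actives have a fitted effect of over 55% in size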
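Compounds were tested in concentration-response format on HT-1080-NT cells for 48 hours at 37 degrees C. Cell viability came from CellTiter-Glo luminescence; curves were classified by r2, response magnitude and activity.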
A number is an active result; – = inactive; ? = inconclusive; · = not tested or not shown; [ ] = another dose, or the depositor's remark. Hits are enriched below; roughly 19% of the tested compounds scored in any of these assays. Unless noted, calls follow the shape of the dose curve; as a rule, active = well fitted curve in the direction sought with a large enough effect; inconclusive = small, poorly fitted or top-dose-only effect, or another doubt; inactive = no such curve, though single readings can be large; an effect the other way counts as inactive or inconclusive.

SMILES | DT40 TDP1 CPT | IL1B secr inh | DT40 TDP1 no CPT | uPA surface inh | HT1080 IDH1KD tx | HT1080NT lethal
CCOc1ccccc1/C=N/NC(=O)C[n+]1ccccc1 | – | – | – | – | – | –
CCOc1cc(C2NN=C(c3ccccc3)S2)ccc1OCc1ccc(F)cc1 (stereo not given) | ? | – | ? | – | – | –
O=C(NCc1ccccc1)c1nc(S(=O)(=O)Cc2ccc(F)cc2)ncc1Cl | 1.3µM | · | 1.5µM | · | · | ·
CC1(C(=O)Nc2ccc3c(c2)OCO3)CC1(Cl)Cl (stereo not given) | – | – | – | – | – | –
Cc1cc2ncn(S(=O)(=O)c3ccc(S(N)(=O)=O)cc3)c2cc1C | – | – | – | – | – | –
O=C(Oc1c(CN2CCOCC2)cc(Cl)c2cccnc12)c1cccs1 | 4.11µM | -57.9 | 4.61µM | – | 3.66µM | 2.91µM
S=c1[nH]cnc2scc(-c3ccc(Br)cc3)c12 | ? | – | 5.8µM | – | 13µM | 21µM
CC(=O)c1ccc(Nc2nc(C(N)CC(C)C)cs2)cc1 (stereo not given) | ? | – | 16µM | · | – | –
COc1cc(OC)nc(Nc2nc(C(N)CCc3ccccc3)cs2)n1 (stereo not given) | 25.9µM | ? | ? | · | ? | –
Cc1cccc(NC(=O)CC2C(=O)NC3CCCCC3N2C(=O)c2ccccc2Cl)c1 (stereo not given) | – | – | – | – | – | –
CN(Cc1ccccc1)C(=O)c1c[nH]c2ccc(S(=O)(=O)Nc3ccccc3F)cc2c1=O | – | · | ? | · | · | ·
CC(OC(=O)CNC(=O)c1sc2ccccc2c1Cl)C(=O)NC1(C#N)CCCCC1 (stereo not given) | – | – | – | – | – | –
CC(C)N1CCc2c(sc(NC(=O)CCc3ccccc3)c2C(N)=O)C1 | – | ? | – | – | – | –
Fc1cccc(Cl)c1CNCc1ccccc1Cl | – | – | ? | – | – | –
S=C(Nc1ccc(Oc2ccccc2)cc1)NC1CCCC1 | – | – | ? | – | – | –
CCOc1ccc(C(=O)Nc2ccc3nc(N(CC)CC)cc(C)c3c2)cc1 | 18.4µM | · | ? | · | · | ·
CCN(CC)c1ccc(-c2nn3c(-c4n[nH]c5c4CCC5)nnc3s2)cc1 | 0.92µM | – | 0.65µM | – | 2.3µM | 1.5µM
CC(C)Cn1c(N)c(C(=O)CSc2nncs2)c(=O)n(C)c1=O | ? | – | ? | – | – | –[9.24 µM]
CC(C)(C)C(=O)Nc1sc2c(c1C#N)CCN(Cc1ccccc1)C2 | ? | – | 23µM | – | – | –
Cc1cccc2c1NC(=O)C2(O)N1CCCC(C)C1 (stereo not given) | – | – | – | – | – | –
CCOC(=O)c1ccc(N2C(=O)c3n[nH]c(C)c3C2c2ccc(OC)cc2OC)cc1 (stereo not given) | ? | -58 | 23µM | – | – | –
CNc1ccnc(-c2cccc(NS(C)(=O)=O)c2)n1 | – | · | – | · | · | ·
N#C/C(=C\c1ccccc1C(=O)O)c1nc2ccccc2[nH]1 | – | – | – | – | – | –
Cc1cccc(Nc2nnc(SCC(=O)Nc3cccc(S(=O)(=O)N4CCCCC4)c3)s2)c1 | 23.1µM | – | 23.1µM | – | – | –
COc1ccc(C(=O)C[C@@H]2OC[C@H](C(C)C)N2S(=O)(=O)c2ccc(C)cc2)cc1OC | ? | – | ? | · | – | –
SMILES | DT40 TDP1 CPT | IL1B secr inh | DT40 TDP1 no CPT | uPA surface inh | HT1080 IDH1KD tx | HT1080NT lethal
CCCc1ccc(-c2cc(NC(=O)CSc3nnc(N)s3)n(-c3ccccc3)n2)cc1 | 23.1µM | ? | 20.6µM | – | ? | 16.4µM
c1csc(CNc2ncnc3sccc23)c1 | 5.2µM | – | 5.2µM | – | 26µM | –
CCc1cccc(C)c1NC(=O)c1cc(S(=O)(=O)N2CCOCC2)cn1C | – | · | – | · | · | ·
CCN(CCn1cccn1)C(=O)c1cc(COc2ccccc2SC)on1 | ? | – | ? | – | – | –
COCCN1CCN(Cc2ccc(C(=O)NC(C)C)cc2)C(=O)C1=O | – | · | – | · | · | ·
Cc1cccn2c(=O)c3cc(S(=O)(=O)c4ccccc4)c(=N)n(Cc4cccnc4)c3nc12 | – | – | 23.1µM | – | – | –
Cc1ccccc1NC(=O)N1CCCC(c2nc(-c3ccc(C(C)C)cc3)no2)C1 (stereo not given) | 16µM | -77 | 35µM | · | – | –
Cc1ccsc1/C=C1/SC(N2CC(C)OC(C)C2)=NC1=O (stereo not given) | ? | – | 20.6µM | – | – | –
COCCNC(=S)N1CCC(c2nc(-c3ccc(N(C)C)cc3)no2)CC1 | – | – | ? | ? | – | –
Cc1ccc(C(=O)NCCC(C)C)cc1NC(=O)c1nsc2ccccc12 | 16µM | · | ? | · | · | ·
CC(NC(=O)CN(C)CC(=O)Nc1ccc(Cl)c(C(F)(F)F)c1)c1ccccc1 (stereo not given) | 21µM | – | 23µM | – | – | –
CC(C)CCN1C(Nc2ccccc2)=NC[C@@H]1Cc1ccccc1 | ? | – | 16.4µM | – | – | –
CCOc1[nH]c(/N=C/c2ccc(OC)cc2)c(C#N)c1C#N | – | · | – | · | · | ·
Cc1ccc(Cn2c(SCCN3CCCCC3)nc3c2c(=O)n(C)c(=O)n3C)cc1 | ? | – | 15µM | – | – | –
COc1ccc(-c2cc3c(=O)n(CC(=O)N4CCN(C)CC4)ncn3n2)cc1 | 21µM | – | – | ? | – | –
CC(C)(C)NC(=O)C(c1ccncc1)n1c(-c2ccc(C(F)(F)F)cc2)nc2ccccc21 (stereo not given) | ? | – | ? | · | 21µM | ?
COC(=O)N1CCC[C@@]2(CCN(C(=O)Nc3ccccc3)C2)C1 | – | · | – | · | · | ·
CCN(CC)S(=O)(=O)c1ccc(C(=O)NCC(c2ccc(OC)cc2)N2CCOCC2)cc1 (stereo not given) | – | – | – | – | – | –
O=C(NCC(=O)N1CCN(S(=O)(=O)c2ccccc2)CC1)c1ccc(Br)o1 | – | – | – | – | – | –
CN1C(=S)SC(C)(C)C1N(O)C(=O)Nc1ccc(Cl)cc1 (stereo not given) | ? | – | ? | – | – | –
OC1CCN(Cc2cccc(Oc3ccccc3)c2)CC1 | 23µM | – | ? | – | – | –
CCOc1cc(C2NN=C(c3ccccc3)S2)ccc1OCc1ccccc1Cl (stereo not given) | ? | – | 16µM | – | – | –
